# Data as given in the supplement of paper PMC7156485.
# ± gives the standard deviation of the averaged measurements.
# Experiments:
# Details in all cases: concentration: 10 µM; 24 h
# HCC1569 [1] = assay: cell number relative to DMSO (% of DMSO); higher = more cells (less growth inhibition / toxicity)
# How it was run: (§1)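 Using 384-well plates with 800 cells per well in RPMI plus 10% FBS, HCC1569 and TDF cells were exposed to compounds at 10 µM, in triplicate, for 24 h at 37 °C. Imaging of six fields per well at ×10 followed H1.0 and DAPI staining. The reported quantity, H1.0 nuclear intensity or cell number, is a median of replicates given as percent of the plate control, and HCC1569 values were smoothed for positional effects.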
# TDF [2] = assay: as above
# How it was run: as §1
# TDF [3] = assay: H1.0 immunofluorescence intensity relative to DMSO (% of DMSO); higher = stronger H1.0 induction, active = 120 or more
# How it was run: as §1
# HCC1569 [4] = assay: H1.0 immunofluorescence intensity relative to DMSO (% of DMSO); higher = stronger H1.0 induction, active = 140 or more
# How it was run: as §1
# 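For H1.0 immunofluorescence intensity relative to DMSO in this document: TDF is a line of transformed human dermal fibroblasts of mesenchymal origin.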
# 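For cell number relative to DMSO in this document: TDF denotes transformed human dermal fibroblasts of mesenchymal origin.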
Compound,cell number (HCC1569 [1]),cell number (TDF [2]),H1.0 immunofluorescence intensity (TDF [3]),H1.0 immunofluorescence intensity (HCC1569 [4])
C[N+](C)(C)CCOC(=O)CCC(=O)OCC[N+](C)(C)C.O.O.[Cl-].[Cl-],103,104,92.5 (inactive),102 (inactive)
"O=C1Nc2cc(Br)ccc2C1=C1N=c2ccccc2=C1NO [(2'Z,3'E)-6-Bromoindirubin-3'-oxime]",54.7,61.4,118 (inactive),171 (active)
COC(C)(C)CCCC(C)CC=CC(C)=CC(=O)O (stereo unspecified) [Methoprene acid],104,91.9,98 (inactive),94.6 (inactive)
"CCCCCCCCCCCCCC=CC(O)C(CO)N(C)C (stereo unspecified) [N,N-Dimethylsphingosine]",110,90.2,101 (inactive),101 (inactive)
COc1ccc2[nH]c(S(=O)Cc3ncc(C)c(OC)c3C)nc2n1 (stereo unspecified) [Tenatoprazole],103,104,106 (inactive),100 (inactive)
CCCCCC(O)C=CC1C(O)CC(O)C1CC=CCCCC(=O)O (stereo unspecified) [Prostaglandin F2a],97.3,107,97.6 (inactive),112 (inactive)
O=C(O)CCC(=O)N1CCC[C@H]1C(=O)O [N-Succinyl-L-proline],99.6,100,102 (inactive),104 (inactive)
Cc1ccccc1N1C(=O)c2cc(S(N)(=O)=O)c(Cl)cc2NC1C (stereo unspecified) [Metolazone],104,110,89.8 (inactive),91.1 (inactive)
C[C@@H]([C@@H](O)c1ccc(O)cc1)N1CCC(O)(c2ccccc2)CC1,102,91.1,94.7 (inactive),105 (inactive)
OCC1OC(O)C(Cl)C(O)C1O [2-Chloro-2-deoxy-D-glucose],104,101,101 (inactive),92 (inactive)
Nc1c2c(nc3ccccc13)CCCC2O.O=C(O)C=CC(=O)O (stereo unspecified) [Hydroxytacrine],106,101,91.5 (inactive),101 (inactive)
Nc1nc(Cl)nc2c1ncn2C1OC(COP(=O)([O-])OP(=O)([O-])OP(=O)([O-])[O-])C(O)C1O.[Na+].[Na+].[Na+].[Na+] (stereo unspecified) [2-Chloroadenosine triphosphate tetrasodium],102,99,89.5 (inactive),83.9 (inactive)
CNC(=O)c1ccccc1Sc1ccc2c(C=Cc3ccccn3)n[nH]c2c1 [Axitinib],67.8,46.4,99.1 (inactive),134 (inactive)
Cl.Cl.NCCNS(=O)(=O)c1cccc2cnccc12 [H-9 dihydrochloride],102,90.7,107 (inactive),100 (inactive)
CC1CNc2c(cccc2S(=O)(=O)NC(CCCN=C(N)N)C(=O)N2CCC(C)CC2C(=O)O)C1 (stereo unspecified) [Argatroban],107,104,94.1 (inactive),112 (inactive)
COc1ccc2c(c1)c(CC(=O)O)c(C)n2Cc1ccc(Cl)cc1 [1-(4-Chlorobenzyl)-5-methoxy-2-methylindole-3-acetic acid],104,91,96.8 (inactive),103 (inactive)
CC(C)c1cccc(O)c(=O)c1 [Hinokitiol],83.8,83,89.5 (inactive),94.8 (inactive)
Oc1ccc(-c2c(-c3ccccc3)nn3c(C(F)(F)F)cc(C(F)(F)F)nc23)cc1,67.9,12.4,154 (active),143 (active)
Cn1cc(C=C2C(=O)Nc3ccc(S(N)(=O)=O)cc32)c2ccccc21 [Syk Inhibitor],84.1,95.3,82.7 (inactive),132 (inactive)
CCC1(O)CC2CN(CCc3c([nH]c4ccccc34)C(C(=O)OC)(c3cc4c(cc3OC)N(C)C3C(O)(C(=O)OC)C(OC(C)=O)C5(CC)C=CCN6CCC43C65)C2)C1.O=S(=O)(O)O (stereo unspecified) [Vinblastine sulfate salt],48.9,16.8,152 (active),132 (inactive)
Fc1ccc(Cl)cc1-c1nc(Nc2ccncc2)c2nccnc2n1,98.4,91.6,98.2 (inactive),113 (inactive)
Cc1ncc(Cl)cc1NCc1ccc(C(=O)N[C@@H](CC2CCCC2)C(=O)NC2CC2)s1,96.6,96.1,99.9 (inactive),101 (inactive)
COc1cc2c(cc1OC)-c1[nH]nc(Nc3cccc(F)c3)c1C2 [PDGF Receptor Tyrosine Kinase Inhibitor IV],64.3,8.88,131 (active),160 (active)
Cl.O=C1CC2(CCCC2)CC(=O)N1CCCCN1CCN(c2ncccn2)CC1 [Buspirone hydrochloride],97.6,96.8,94.3 (inactive),97 (inactive)
CC(C)CCNC(=O)C(CC(C)C)NC(=O)C1OC1C(=O)O (stereo unspecified),106,96.1,100 (inactive),92.5 (inactive)

Compound,cell number (HCC1569 [1]),cell number (TDF [2]),H1.0 immunofluorescence intensity (TDF [3]),H1.0 immunofluorescence intensity (HCC1569 [4])
O=c1cc(-c2ccc(O)cc2)oc2c(C3OC(CO)C(O)C(O)C3O)c(O)cc(O)c12 (stereo unspecified) [Vitexin],101,100,99.5 (inactive),85.1 (inactive)
CN=C(NC#N)Nc1ccc(C2=NNC(=O)CC2C)cc1 (stereo unspecified) [Siguazodan],103,104,95.4 (inactive),115 (inactive)
COc1c2c(nc3ccccc13)OC(C(C)(O)CO)C2 (stereo unspecified) [Dubinidine],102 ± 7.2,104 ± 5.6,96.1 (inactive),106 (inactive)
CCCCN1CC(O)C(O)C(O)C1CO (stereo unspecified) [Miglustat],100,95.6,97.2 (inactive),114 (inactive)
"CCCCCCCCCCCC=CC(C)(C)C=CCCCC(=O)O [7,7-Dimethyleicosadienoic acid]",105 ± 6.3,99.5 ± 3.4,99 (inactive),95.5 (inactive)
CN1CCN(c2c(F)cc3c(=O)c(C(=O)O)cn(CCF)c3c2F)CC1 [Fleroxacin],101,87.2,102 (inactive),112 (inactive)
"OC1C(O)C(O)C(O)C(O)C1O (stereo unspecified) [1,2,3,4,5,6-cyclohexanehexol]",102 ± 3,104 ± 7.5,96.9 (inactive),92.9 (inactive)
Clc1ccc2c(c1)C(N1CCNCC1)=Nc1ccccc1O2 [Amoxapine],99.54 ± 0.74,99.9 ± 2.6,99.7 (inactive),108 (inactive)
CCCC(CCC)C(=O)NO [N-hydroxy-2-propylpentanamide],100,102,98.7 (inactive),80.8 (inactive)
CNCCC(Oc1ccc(C(F)(F)F)cc1)c1ccccc1 (stereo unspecified) [Fluoxetine],99.3,94.1,100 (inactive),135 (inactive)
CSc1ccc(C(=O)c2[nH]c(=O)[nH]c2C)cc1 [Enoximone],107,109,96.3 (inactive),105 (inactive)
CC1=NC(=NNc2cc(S(=O)(=O)[O-])c3cc([N+](=O)[O-])cc(S(=O)(=O)[O-])c3c2)C(COP(=O)([O-])[O-])=C(C=O)C1=O.[Na+].[Na+].[Na+].[Na+] [PPNDS tetrasodium],104,115,91 (inactive),100 (inactive)
CN1CCN(c2ccc3c(c2)NC(=C2C(=O)N=c4cccc(F)c4=C2N)N3)CC1,81.3,72.6,93.5 (inactive),149 (active)
COc1c(C)c2c(c(O)c1CC=C(C)CCC(=O)O)C(=O)OC2 [Mycophenolic Acid],78.3 ± 3.8,63.3 ± 4.9,104 (inactive),116 (inactive)
Cn1cnc([N+](=O)[O-])c1Sc1ncnc2nc[nH]c12 [Azathioprine],99.15 ± 0.87,101.8 ± 0.74,94.9 (inactive),97.6 (inactive)
C=CCCCCCCCCCCC(=O)O [12-Tridecenoic acid],99.7,91.7,106 (inactive),98.7 (inactive)
CC(C)(C)c1onc(OCP(=O)(O)O)c1CC(N)C(=O)O (stereo unspecified),104,113,91.2 (inactive),95.1 (inactive)
COc1cc2ncnc(Nc3ccc(NC(=O)c4ccccc4)cc3)c2cc1OC [Aurora Kinase Inhibitor II],77.8,54.8,111 (inactive),133 (inactive)
"CC(C)CCC[C@@H](C)[C@H]1CC[C@H]2[C@@H]3CC(=O)[C@H]4C[C@@H](O)CC[C@]4(C)[C@H]3CC[C@]12C [(3beta,5alpha)-3-hydroxycholestan-6-one]",105,92.5,98.5 (inactive),98.6 (inactive)
CCCCC(C)(O)CC=CC1C(O)CC(=O)C1CCCCCCC(=O)OC (stereo unspecified) [Misoprostol],106,107,93.2 (inactive),108 (inactive)
"CC(C)(CCCCCCCCCCC(C)(C)CC(=O)O)CC(=O)O [3,3,14,14-tetramethylhexadecanedioic acid]",102,97.7,96.6 (inactive),93.7 (inactive)
"CC(C)=CCC(OC(=O)C=C(C)C)C1=CC(=O)c2c(O)ccc(O)c2C1=O (stereo not drawn) [Shikonin beta,beta-dimethylacrylate]",25.4,83.5,109 (inactive),114 (inactive)
CC[N+](CC)(CC)CC(=O)Nc1c(C)cccc1C.[Br-] [Lidocaine N-ethyl bromide quaternary salt],106,108,88.4 (inactive),94.3 (inactive)
CCCCCC=CCC1OC1C(O)C=CCC=CCCCC(=O)O (stereo unspecified) [Hepoxilin B3],102,95,95.2 (inactive),93.1 (inactive)
